Values joined by “and” are separate entries in the source; they are usually repeats but may differ in a detail not shown here. Equal values may be shown once. Inconclusive results are not listed. Some compounds were tested as several samples or in several runs, with calls that do not always agree. Active and inactive are the calls of the source. The calls were made as follows: active = hit-call score of the fitted dose curve at least 0.9, where 1 is the maximum; inconclusive = response in the unintended direction; inactive = score below 0.9.

Cellular tumor antigen p53 (Homo sapiens), sequence (P04637 whole entry, looked up, the tested form may be a part): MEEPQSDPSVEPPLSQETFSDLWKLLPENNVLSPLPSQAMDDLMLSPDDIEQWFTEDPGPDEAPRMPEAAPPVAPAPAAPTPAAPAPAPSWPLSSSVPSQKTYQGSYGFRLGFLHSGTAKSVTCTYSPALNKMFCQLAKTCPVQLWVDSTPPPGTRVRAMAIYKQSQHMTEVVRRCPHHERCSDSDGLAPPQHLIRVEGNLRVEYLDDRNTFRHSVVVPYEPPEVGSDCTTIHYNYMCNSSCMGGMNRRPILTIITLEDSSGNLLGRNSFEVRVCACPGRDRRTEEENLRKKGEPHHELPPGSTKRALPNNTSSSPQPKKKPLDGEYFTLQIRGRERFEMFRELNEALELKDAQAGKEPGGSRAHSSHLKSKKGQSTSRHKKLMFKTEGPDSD

This assay addresses Cellular tumor antigen p53 (Homo sapiens) (UniProt P04637). Kind of assay: TOX21_p53_BLA_p2_ratio: Tox21 HCT-116 p53 Agonism Beta-lactamase Assay, Ratio, Phase 2 (AID 2283592). The source says: TOX21_p53_BLA_p2 is a cell-based, single-readout assay that uses HCT116, a human intestinal cell line, […] in a 1536-well plate.TOX21_p53_BLA_p2_ratio is an assay readout measuring reporter gene via receptor activity and designed using inducible reporter (beta lactamase induction) detected with GAL4 b-lactamase reporter gene. The signal is derived from the ratio of cleaved (ch2) to uncleaved (ch1) reporter gene substrate used as the measure of target activity.Data from the assay component TOX21_p53_BLA_p2_ratio was analyzed into 1 assay endpoint. This assay endpoint, TOX21_p53_BLA_p2_ratio, was analyzed in the positive analysis fitting direction relative to DMSO as the negative control and baseline of activity. Using a type of inducible reporter, gain-of-signal activity can be used to understand changes in the reporter gene as they relate to the gene TP53. Furthermore, this assay endpoint can be referred to as a primary readout, because this assay has produced multiple assay endpoints and this ratio serves a reporter gene function to understand target activity. To generalize the intended target to other relatable targets, this assay endpoint is annotated to the DNA binding intended target family, where the subfamily is tumor suppressor.
Thawing Method: Place 14 mL of pre-warmed thaw medium into a 15 mL of conical tub. Remove the vial of cells to be thawed from liquid nitrogen and thaw rapidly by placing at 37C in a water bath with gentle agitation for 1-2 minutes. Decontaminate the vial by wiping with 70% ethanol before opening in a biological safety cabinet. Transfer the vial contents drop-wise into 14 mL of thaw medium in a sterile 15-mL conical tub. Centrifuge cells at 900 rpm for 4 minutes and resuspend in thaw medium. Transfer contents to the T75 tissue culture flask containing Thaw Medium and place flask in a humidified 37C/5% CO2 incubator. Switch to growth medium at first passage.Propagation Method: Aspirate medium, rinse once in DPBS, add 0.25% Trypsin/EDTA and swirl to coat the cell evenly. Add an equal volume of Growth Medium to inactivate Trypsin after 2-3 minutes incubation at 37C. Centrifuge cells at 900 rpm for 4 minutes and resuspend in growth medium. Cell should be passage or fed at least twice a week.Assay Protocol: Harvest cells from culture in growth medium and resuspend in assay medium. 2.2 Dispense 4000 cells/5 uL/well into 1536-well black/clear bottom plates using a Multidrop dispenser. After the cells were incubated at 37C for 5 hours, 23 nL of compounds dissolved in DMSO were transferred to the assay plate by a PinTool resulting in a 217-fold dilution. Incubate the plates for 16 hours at 37C, 5% CO2. Add 1 uL of 6X LiveBLAzer FRET B/G (CCF4-AM) Substrate Mixture to each well using a BioRAPTR dispenser and incubate the plates at room temperature for 2 hours. Measure fluorescence intensity at 460 and 530 nm emission and 405 nm excitation by an Envision detector. Data is expressed as the ratio of 460nm/530nm emissions. Add 4 uL of Cell-titer Glo to each well using BioRAPTR and incubate the plates at room temperature for 2 hours. Measure fluorescence intensity by a VewLux plate reader.
Take `CCOP(=S)(OCC)SCSc1cc(Cl)ccc1Cl`: the outcome was inactive.
On to `O=c1[nH]c2ccccc2n1C1CCN(CCCC(c2ccc(F)cc2)c2ccc(F)cc2)CC1`, for which the outcome was inactive and the AC50 is 39.4 µM (active).
On to `C=CCc1ccccc1O`, for which the outcome was inactive.
Same read-out and setting: the result for `CCC[CH2][Sn]([CH2]CCC)([CH2]CCC)[CH2]CCC` reads “inactive”.
With `CCOC(=O)OC1=C(c2cc(C)ccc2C)C(=O)NC12CCC(OC)CC2` (stereo not given), the AC50 was 46.1 µM (active).
As to `Brc1ccc(Br)cc1`, the outcome was inactive.
Still for that read-out and setting: the result for `CC(C)(C#N)N=NC(C)(C)C#N` reads “inactive”.
Consider `C=C(C)C(=O)OCC(CC)CCCC` (stereo not given), for which the outcome was inactive.
For `O=C(Cl)OCCOCCOC(=O)Cl`, the outcome was inactive.
Still for that read-out and setting: the result for `C=C(C)[C@@H]1CC=C(C=O)CC1` reads “inactive”.
With `O=C(NC(=O)c1c(F)cccc1F)Nc1cc(Cl)c(OC(F)(F)C(F)C(F)(F)F)cc1Cl` (stereo not given), the result was inactive.
For `CC(C)CC(C)(c1ccc(O)cc1)c1ccc(O)cc1`, the AC50 is 41.7 µM (active) and 71.7 µM (active).
In the case of `CCCCCCCCBr`, the outcome was inactive.
Same read-out and setting: the entry for `OCCCCO` is “inactive”; for `O=S1OC[C@@H]2[C@H](CO1)[C@]1(Cl)C(Cl)=C(Cl)[C@@]2(Cl)C1(Cl)Cl` (stereo not given in full) it is “inactive”; for `c1ccc(-c2cccc(-c3ccccc3)c2)cc1` it is “inactive”.
In the case of `O=C(Nc1ccc(Br)cc1)c1cc(Br)cc(Br)c1O`, the concentration at half-maximal activity (AC50) is 1.15 µM (active) and 272 nM (active) and 3.12 µM (active).
In the case of `C#CCO`, the outcome was inactive.
Still for that read-out and setting: the entry for `O=[N+]([O-])c1ccccc1O` is “inactive”; for `O=CCCl` it is “inactive”.
For the molecule `O=C(NC(=O)c1c(F)cccc1F)Nc1cc(Cl)c(Oc2ncc(C(F)(F)F)cc2Cl)c(Cl)c1`, the AC50 is 6.18 µM (active).
Still for that read-out and setting: the result for `COP(=S)(OC)Oc1cc(Cl)c(I)cc1Cl` reads 73.9 µM (active).
Regarding `Cl[C@H]1OCCO[C@@H]1Cl`, the outcome was inactive.
On the same count and under the same terms, the result for `CC(C)(C1CCC(O)CC1)C1CCC(O)CC1` (stereo not given) reads “inactive”; that for `CCOP(=S)(OCC)O/N=C(\C#N)c1ccccc1`, “inactive”.
Take `Nc1nc(N)nc(Cl)n1`: the result was inactive.
On the same count and under the same terms, the entry for `CCOC(=O)CC(=O)CCl` is “inactive”; for `CCNc1nc(NCC)nc(SC)n1` it is “inactive”; for `Clc1cc(C(Cl)(Cl)Cl)cnc1Cl` it is “inactive”.
As for `OCC(c1ccc(Cl)cc1)c1ccc(Cl)cc1`, the concentration at half-maximal activity (AC50) was 80.1 µM (active).
In the case of `CCCCCCCCCCCCN(C)C`, the outcome was inactive.
`Cc1cc(-c2cc(C)c(N)c(C)c2)cc(C)c1N`: the result was inactive.
On the same count and under the same terms, the result for `O=c1oc2ccccc2c(O)c1C(CC(O)c1ccc(-c2ccc(Br)cc2)cc1)c1ccccc1` (stereo not given) reads “inactive”.
For `C[CH2][Hg][S]c1ccccc1C(=O)O`, the half-maximal activity concentration (AC50) was 2.74 µM (active) and the outcome was inactive.
On to `OC(c1ccc(Cl)cc1)(c1ccc(Cl)cc1)c1cccnc1`, for which the AC50 is 44.3 µM (active).
For the molecule `c1ccc2c(c1)Oc1ccccc1O2`, the outcome was inactive.
On the same count and under the same terms, the result for `O=S(=O)(c1ccc(Cl)cc1)c1cc(Cl)c(Cl)cc1Cl` reads “inactive”.
Same read-out and setting: the result for `CS(=O)(=O)c1ccc(C(=O)C2C(=O)CCCC2=O)c(Cl)c1COCC(F)(F)F` reads “inactive”.

The record behind these values is PubChem BioAssay (EPA / NIEHS).
